Results filed as inconclusive are left out. Activity calls are given as the source filed them. Calls come from the whole dose curve; as a rule, active = well fitted curve in the direction sought with a large enough effect; inconclusive = small, poorly fitted or top-dose-only effect, or another doubt; inactive = no such curve, though single readings can be large; an effect the other way counts as inactive or inconclusive.
Key:
[1] = qHTS for inhibitors of adenylyl cyclases using a fission yeast platform: a pilot screen against the NCATS LOPAC library (AID 1347410);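 note: plate controls were DMSO vehicle for no effect and DPI positive control for full effect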
In short: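 Inhibition of GNAS-stimulated AC9 activity in S. pombe was inferred from derepression of a PKA-repressed fbp1-GFP reporter, measured as cytometric fluorescence after 18 h at 30C with compounds at up to 57 µM.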

[2] = qHTS to identify inhibitors of the type 1 interferon - major histocompatibility complex class I in skeletal muscle: primary screen against the NCATS Mechanism Interrogation Plate v5.0 (MIPE) Libary (AID 1347411); note: nearly all actives have a fitted effect of over 65% in size; note: potency is the fitted concentration of half-maximal effect;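 for activity change, negative = inhibition: plate controls were vehicle for no effect and reference inhibitor for full effect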
Excerpt: Assay Submitter (PI): Travis B. Kinder Ph.D. & James Inglese Ph.D.
Assay Development and Screening Technology Laboratory (ADST)
National Center for Advancing Translational Sciences (NCATS), Rockville, MD
National Institute of Health (NIH), Bethesda, Maryland
Idiopathic inflammatory myopathies, collectively referred to as myositis, are a group of rare autoimmune diseases characterized by skeletal muscle inflammation, weakness, and usually accompanied by systemic pathologies of the skin, lungs, or vasculature. Current immunosuppressive therapies and glucocorticoids are often not curative and are accompanied by harsh side effects, especially in children with juvenile myositis. We initiated a drug repurposing and development program to identify more targeted, less toxic therapeutics to treat myositis. Although its cause is not known, muscle from a subset of patients have an abundance of the inflammatory type 1 interferon (IFN) and a down-stream product major histocompatibility complex class I (MHC class I), which are both thought to contribute to damage and weakness. We conducted quantitative high throughput screening on 6,576 compounds (4,679 unique) through a series of cell-based assays to identify those that inhibit the IFN-stimulated expression of MHC class I in muscle precursor cells (myoblasts). The compound identification and evaluation strategy utilized a primary screen with reporter-tagged MHC class I in genome-engineered myoblasts, ATP content counter screen for viability, HLA-ABC immunofluorescence secondary screen, and HLA-B RT-qPCR tertiary screen.
The primary screen utilized CRISPR/Cas9 genome-engineering of immortalized human myoblasts, C25cl48, where a pro-luminescent reporter HiBit was fused to the C-terminus of endogenous MHC class I allele HLA-B*08:01 (HLA-B HiBit myoblasts). HiBit is an 11 amino acid fragment of NanoLuc luminescent reporter (Promega Corporation), and when complexed to the larger LgBit fragment, the reconstituted enzyme produces light in the presence of furimazine substrate (Schwinn et al., 2018). Briefly, HLA-B HiBit myoblasts were plated into 1536-well plates, treated with 4.0 ng/ml human IFN-beta and 2,480 compounds from the NCATS Mechanism Interrogation Plate v5.0 (MIPE5.0) in an 11-point, 1:3 titration with a high final concentration of 46 uM. After 24 hrs of treatment, cells were assayed by Nano-Glo HiBiT Lytic Detection System (Promega) and luminescence measured by a ViewLux 1430 Ultra HTS (Perkin Elmer).
Schwinn MK, Machleidt T, Zimmerman K, Eggers CT, Dixon AS, Hurst R, Hall MP, Encell LP, Binkowski BF, Wood K V. 2018. CRISPR-Mediated Tagging of Endogenous Proteins with a Luminescent Peptide. ACS Chem Biol 13:467-474. doi:10.1021/acschembio.7b00549
PROTOCOL TABLE (as described by Inglese et al., 2007)
SEQUENCE No. (e.g., 1, 2, 3, etc.); […] (e.g., Cells, Incubation, Reagent, etc.); VALUE; DESCRIPTION
1a; Cells; 5 uL; Use a Multidrop Combi (Thermo Scientific) to seed 300 cells/well into 24 Greiner 1536 well white/solid bottom, high base, TC plates in 5 ul/well of iHSKM growth medium (GM) without dexamethasone into columns 1+2. Add metal lids with gas-exchange holes
1b; Cells; 5 uL; Use a Multidrop Combi (Thermo Scientific) to seed 300 cells/well into 24 Greiner 1536 well white/solid bottom, high base, TC plates in 5 ul/well of iHSKM GM without dexamethasone + 4 ng/ml IFN-b into columns 3 - 48. Add metal lids with gas-exchange holes […]
7; Detector; 5 sec; Measure luminescence with ViewLux 1430 Ultra HTS (Perkin Elmer). […]

[3] = target: Protein phosphatase 1D (Homo sapiens) (UniProt O15297); assay: RapidFire Mass Spectrometry qHTS Assay for Modulators of WT P53-Induced Phosphatase 1 (WIP1) (AID 1347424);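 note: amount of dephosphorylated VEPPL-S-QETFS peptide product formed by WIP1; series mostly up to about 63 µM; plate controls were DMSO wells for no effect and GSK830371 inhibitor control at 10 µM for full effect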
Sequence of Protein phosphatase 1D (Homo sapiens) (O15297 whole entry, looked up): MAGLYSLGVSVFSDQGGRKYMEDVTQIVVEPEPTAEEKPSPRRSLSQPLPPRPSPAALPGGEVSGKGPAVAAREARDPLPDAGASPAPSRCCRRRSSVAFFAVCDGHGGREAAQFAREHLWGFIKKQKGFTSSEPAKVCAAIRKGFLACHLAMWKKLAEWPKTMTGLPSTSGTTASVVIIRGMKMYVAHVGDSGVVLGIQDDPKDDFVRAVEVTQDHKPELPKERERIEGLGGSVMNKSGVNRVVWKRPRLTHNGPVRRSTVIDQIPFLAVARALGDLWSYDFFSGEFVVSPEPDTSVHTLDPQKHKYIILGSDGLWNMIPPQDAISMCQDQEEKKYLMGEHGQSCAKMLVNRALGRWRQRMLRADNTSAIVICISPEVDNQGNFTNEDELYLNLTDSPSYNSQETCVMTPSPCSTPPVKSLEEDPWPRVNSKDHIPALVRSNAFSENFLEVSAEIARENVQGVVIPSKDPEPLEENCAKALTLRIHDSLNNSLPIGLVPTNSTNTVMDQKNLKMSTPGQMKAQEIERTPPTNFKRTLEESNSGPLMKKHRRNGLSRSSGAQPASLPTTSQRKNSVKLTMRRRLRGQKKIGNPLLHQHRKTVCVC
In short: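 RapidFire mass spectrometry measured dephosphorylated peptide after 5 min room-temperature reaction of 2 uM VEPPL-pS-QETFS with 10 nM WIP1 (50 mM Tris-HCl pH 7.5, 30 mM MgCl2, 0.1 mM EGTA, BSA), following 1 hr compound preincubation; 1 uM isotope-labelled product standard.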

[4] = target: Protein phosphatase 1D (Homo sapiens) (UniProt O15297); assay: Rhodamine-PBP qHTS Assay for Modulators of WT P53-Induced Phosphatase 1 (WIP1) (AID 1347425); note: % of control where 0% means no effect
In short: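 WIP1 (5 nM final) was preincubated with compound for 1 hour at room temperature. It then dephosphorylated 10 uM VEPPL-pS-QETFS peptide in Tris-HCl pH 7.5 with 30 mM MgCl2. Released Pi was detected by 10 uM Rh-PBP fluorescence (ex 525/em 598 nm) read at 1-min intervals for 11 min, as delta f1 - f0.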

[5] = Validation qHTS assay for inhibitors of Activation Induced Cytidine Deaminase (AID): UDG Counterscreen signal (AID 1347427); note: 0% is about no effect
In short: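 Fluorescence at 560 nm excitation, 665 nm emission reports UDG signal after 250 mM NaOH (2x) addition and 30 min. Enzymes (AID 1 uM, UDG 2 U/mL, at 4/3x) preincubated 10 min with compound, then 4 h with 4x 250 nM DJC20/DJC23 substrate at room temperature.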

[6] = target: Single-stranded DNA cytosine deaminase (Homo sapiens) (UniProt Q9GZX7); assay: Validation qHTS assay for inhibitors of Activation Induced Cytidine Deaminase (AID): AID signal (AID 1347429); note: potency is the fitted concentration of half-maximal effect; for activity change, negative = inhibition: % is set by controls: 0 for no effect and ±100 for the full control effect
Sequence of Single-stranded DNA cytosine deaminase (Homo sapiens) (Q9GZX7 whole entry, looked up): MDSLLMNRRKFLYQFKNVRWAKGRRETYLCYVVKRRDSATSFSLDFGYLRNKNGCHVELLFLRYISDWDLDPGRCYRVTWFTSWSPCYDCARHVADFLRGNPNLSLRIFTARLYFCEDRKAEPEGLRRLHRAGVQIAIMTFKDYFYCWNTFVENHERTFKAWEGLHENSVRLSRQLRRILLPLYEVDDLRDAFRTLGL
In short: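 Steps: dispense AID with UDG; pin-transfer compound up to 114 uM final; add DJC20/DJC23 substrate and hold 4 hr at room temperature; add NaOH, hold 30 min; read FRET signal (540/590 nm).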

[7] = Primary qHTS for inhibitors of La Crosse Virus (LACV) - induced cell death in SH-SY5Y cells (AID 1508616);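 note: top concentration of the series differs between compounds; 0% = infected DMSO wells and 100% = uninfected DMSO wells; higher means more rescue of cells from virus-induced death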
In short: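 SH-SY5Y, 6000 cells/well; cpd via pin tool in DMSO; LACV 0.01 MOI; 6 d 37C 5% CO2; ATPLite, 5 min RT; luminescence normalized to ±virus DMSO controls.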

[8] = target: Calcium and integrin-binding protein 1 (Homo sapiens) (UniProt Q99828); assay: Validation qHTS for Identification of Calcium Integrin Binding protein 1 (CIB1) Competitor (AID 1508618); note: % is set by controls: 0 for no effect and ±100 for the full control effect
Sequence of Calcium and integrin-binding protein 1 (Homo sapiens) (Q99828 whole entry, looked up): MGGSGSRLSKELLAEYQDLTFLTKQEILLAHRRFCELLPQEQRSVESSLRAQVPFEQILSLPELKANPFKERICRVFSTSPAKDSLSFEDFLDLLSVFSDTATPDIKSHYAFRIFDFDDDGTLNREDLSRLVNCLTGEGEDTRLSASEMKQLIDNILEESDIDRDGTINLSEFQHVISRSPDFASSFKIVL
In short: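 Fluorescence polarization with 1 uM CIB1-GST and 100 nM FITC-alphaIIb peptide in HEPES pH 7.4, NaCl, 5 mM CaCl2, Tween20. Compounds at up to 114 uM final, preincubated with protein 15 min; read after 15 min more at RT.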

[9] = target: Calcium and integrin-binding protein 1 (Homo sapiens) (UniProt Q99828); assay: Primary qHTS for Identification of Calcium Integrin Binding Protein 1 (CIB1) Competitor (AID 1508620);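 note: GST tagged CIB1 binding a fluorescein labelled alphaIIb integrin peptide tracer; top concentration of the series differs between compounds; % is set by controls: 0 for no effect and ±100 for the full control effect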
In short: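 CIB1-GST (1 uM final) and compound incubated 15 min at room temperature before adding FITC-alphaIIb peptide tracer (100 nM final). Competition for binding read by fluorescence polarization (ex 480, em 540) after another 15 min at room temperature.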

[10] = target: Calcium and integrin-binding protein 1 (Homo sapiens) (UniProt Q99828); assay: Confirmatory qHTS for Identification of Calcium Integrin Binding Protein 1 (CIB1) Competitor (AID 1508617); note: % is set by controls: 0 for no effect and ±100 for the full control effect; nearly all actives have a fitted effect of over 65% in size
In short: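 FP competition: CIB1-GST (1 uM final) in 5 mM HEPES pH 7.4, 125 mM NaCl, 5 mM CaCl2, 0.01% Tween20 preincubated 15 min RT with compounds (up to 114 uM), then FITC-alphaIIb peptide (100 nM), 15 min RT; Ex 480/Em 540.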

CCCN(CCC)C(=O)C(CCC(=O)O)NC(=O)c1ccccc1 (configuration not stated)
inactive: outcome [1] | Potency [2] | Potency [3] | outcome [4] | outcome [5] | Potency [6] | Potency [7] | outcome [8] | Potency [9]

O=C(O)CN(CCOCCOCCN(CC(=O)O)CC(=O)O)CC(=O)O
inactive: outcome [1] | activity change, negative = inhibition [3] 15.2% [at 0.505 µM] | activity change, negative = inhibition [4] -3.01% [at 0.575 µM] | outcome [5] | Potency [6] | Potency [7] | outcome [8]

O=C(CCCN1CCC(O)(c2cccc(C(F)(F)F)c2)CC1)c1ccc(F)cc1
inactive: outcome [1] | Potency [3] | outcome [4] | outcome [5] | Potency [6] | Potency [7] | outcome [8]

Cc1scc2c1N(C(=O)CN1CCN(C)CC1)c1ccccc1NC2=O
inactive: outcome [1] | Potency [3] | outcome [4] | outcome [5] | Potency [6] | Potency [7] | outcome [8]

C[C@]12C=CC(=O)C=C1CC[C@H]1[C@@H]3C[C@@H](O)[C@](O)(C(=O)CO)[C@@]3(C)C[C@H](O)[C@@]12F
inactive: outcome [1] | Potency [3] | outcome [4] | outcome [5] | Potency [6] | Potency [7]

CC(=O)[C@]1(O)Cc2c(O)c3c(c(O)c2[C@@H](O[C@H]2C[C@H](N)[C@H](O)[C@H](C)O2)C1)C(=O)c1ccccc1C3=O
inactive: outcome [1] | Potency [3] | outcome [4] | outcome [5] | Potency [7] | outcome [8]
active: Potency [2] 2080 nM | Potency [6] 2000 nM

Cc1cc(C)c(/C=C2\C(=O)Nc3ccccc32)[nH]1
inactive: outcome [1] | Potency [2] | Potency [3] | outcome [4] | outcome [5] | Potency [7] | Potency [9]

CO[C@@]1(NC(=O)CSCC#N)C(=O)N2C(C(=O)O)=C(CSc3nnnn3C)CS[C@@H]21
inactive: outcome [1] | Potency [3] | outcome [4] | outcome [5] | Potency [6] | Potency [7] | outcome [8]

O=C(O)CCCCCCCC(=O)O
inactive: outcome [1] | Potency [3] | outcome [4] | outcome [5] | Potency [6] | Potency [7] | outcome [8]

CCN(CC)CCOCCOC(=O)C1(c2ccccc2)CCCC1
inactive: outcome [1] | Potency [3] | outcome [4] | outcome [5] | Potency [6] | Potency [7] | outcome [8]

C#CCN(C)CCCOc1ccc(Cl)cc1Cl
inactive: outcome [1] | Potency [3] | outcome [4] | outcome [5] | Potency [6] | Potency [7] | outcome [8]

CCc1c(C)[nH]c2c1C(=O)C(CN1CCOCC1)CC2 (configuration not stated)
inactive: outcome [1] | Potency [3] | outcome [4] | outcome [5] | Potency [6] | Potency [7] | outcome [8]

CN(C)CCCN1c2ccccc2Sc2ccc(C(F)(F)F)cc21
inactive: outcome [1] | Potency [3] | outcome [4] | outcome [5] | Potency [6] | Potency [7]

COc1ccc([C@@H]2Sc3ccccc3N(CCN(C)C)C(=O)[C@@H]2OC(C)=O)cc1
inactive: outcome [1] | Potency [2] | Potency [3] | outcome [4] | outcome [5] | Potency [6] | Potency [7] | outcome [8] | Potency [9]

COc1ccc(CCN(C)CCCC(C#N)(c2cc(OC)c(OC)c(OC)c2)C(C)C)cc1OC (configuration not stated)
inactive: outcome [1] | Potency [3] | outcome [4] | outcome [5] | Potency [6] | Potency [7] | outcome [8]

CCO/C([O-])=N/c1c[n+](N2CCOCC2)no1
inactive: outcome [1] | Potency [3] | outcome [4] | outcome [5] | Potency [6] | Potency [7] | outcome [8]

CN(C)C(=O)Oc1ccc[n+](C)c1
inactive: outcome [1] | Potency [3] | outcome [4] | outcome [5] | Potency [6] | Potency [7] | outcome [8]

CCN(CC)CCNC(=O)c1ccc(NC(C)=O)cc1
inactive: outcome [1] | Potency [3] | outcome [4] | outcome [5] | Potency [6] | Potency [7] | outcome [8]

NC(N)=N/N=C/c1c(Cl)cccc1Cl
inactive: outcome [1] | Potency [3] | outcome [4] | outcome [5] | Potency [6] | Potency [7] | outcome [8]

CN=C(NC#N)NCCSCc1nc[nH]c1C
inactive: outcome [1] | Potency [3] | outcome [4] | outcome [5] | Potency [6] | Potency [7] | outcome [8]

C[N+](C)(C)CCOC(N)=O
inactive: outcome [1] | Potency [3] | outcome [4] | outcome [5] | Potency [6] | Potency [7] | outcome [8]

CN(C)CCN(Cc1cccs1)c1ccccn1
inactive: outcome [1] | Potency [3] | outcome [4] | outcome [5] | Potency [6] | Potency [7] | outcome [8]

CN(C)CC/C=C1\c2ccccc2COc2ccccc21
inactive: outcome [1] | Potency [3] | outcome [4] | outcome [5] | Potency [6] | Potency [7] | outcome [8]

CC(C)(C)NCC(O)c1cc(O)cc(O)c1 (configuration not stated)
inactive: outcome [1] | Potency [3] | outcome [4] | outcome [5] | Potency [6] | Potency [7] | outcome [8]

NC(=O)c1ncn([C@@H]2O[C@H](CO)[C@@H](O)[C@H]2O)c1O
inactive: outcome [1] | Potency [2] | Potency [3] | outcome [4] | outcome [5] | Potency [6] | Potency [7] | outcome [10] | outcome [8]

C[N+](C)(C)CCOC(=O)CCC(=O)OCC[N+](C)(C)C
inactive: outcome [1] | Potency [3] | outcome [4] | outcome [5] | Potency [6] | Potency [7] | outcome [8]
